This note sets out measurements from PubChem BioAssay AID630 (Emory University Molecular Libraries Screening Center, 2007).

Each structure is given as a SMILES string. The campaign covered roughly 88,000 compounds. About 260 (0.3%) were called active. Shown is part of a subset that was picked to be rich in actives. Values without a mark were called inactive.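 The calls were made as follows: active = compounds that reduce the energy-transfer binding signal between the protein and its labelled peptide by more than half; inactive = the rest.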

For this assay, the target named is Mothers against decapentaplegic homolog 3 (Homo sapiens) (UniProt P84022). Briefly: Smad3/FoxH1 peptide binding inhibitors, primary screen, biochemical, TR-FRET (AID 630).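 Also: 0% = Smad3 plus labelled peptide maximal FRET and 100% = peptide-only background.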 The note with it: TR-FRET Smad3/Dy647-FoxH1 peptide binding, europium anti-His; at 25 µM; hits give high values.
Mothers against decapentaplegic homolog 3 (Homo sapiens), sequence (P84022 whole entry, looked up): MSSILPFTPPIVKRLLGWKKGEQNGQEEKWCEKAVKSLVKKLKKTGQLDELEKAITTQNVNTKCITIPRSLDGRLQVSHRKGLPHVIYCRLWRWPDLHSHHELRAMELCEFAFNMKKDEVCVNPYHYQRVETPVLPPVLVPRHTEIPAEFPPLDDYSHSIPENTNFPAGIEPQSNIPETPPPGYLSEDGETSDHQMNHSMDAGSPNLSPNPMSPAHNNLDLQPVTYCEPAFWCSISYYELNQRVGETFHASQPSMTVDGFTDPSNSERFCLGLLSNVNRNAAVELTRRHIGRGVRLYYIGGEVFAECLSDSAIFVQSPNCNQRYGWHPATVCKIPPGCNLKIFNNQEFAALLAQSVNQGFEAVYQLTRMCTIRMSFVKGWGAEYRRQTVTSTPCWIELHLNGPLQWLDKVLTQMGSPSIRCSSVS
`CC(C)CNC(=S)NNC(=O)c1nn(C)cc1Cl`: the inhibition was 3.44%.

On to `O=C(Cc1c[nH]c2ccccc12)OCCOC(=O)Cc1c[nH]c2ccccc12`, for which the inhibition was 0.81%.

With `CCCn1c(C)cc(C(=O)COC(=O)c2c(C)nn(-c3ccccc3)c2C)c1C`, the inhibition was -7.34%.

`Cc1ccc(S(=O)(=O)NCC(C)NS(C)(=O)=O)cc1` (stereo not given): the inhibition was -1.07%.

For `Cn1nc(-c2ccccc2)c(CSc2cccc(Cl)c2)c1Cl`, the inhibition was -0.19%.

Regarding `O=C(O)COc1c(Cl)cc(Cl)c2cccnc12`, the inhibition is -8.45%.

In the case of `Oc1c(Br)cc(CN(Cc2cc(Br)c(O)c(Br)c2)C2CCCCC2)cc1Br`, the inhibition is 98.7% (active).

On to `C=CCN(C(=O)Nc1ccc2oc(C)nc2c1)c1ccccc1`, for which the inhibition was 1.13%.

As to `COc1ccccc1CNS(=O)(=O)c1ccc(C)cc1`, the inhibition is 9.13%.

In the case of `CCOc1ccc(NC(=O)N(CC(C)C)CC(C)C)cc1`, the inhibition was 3.46%.

Regarding `O=C(CCN1CCc2ccccc2C(O)(c2ccccc2)C1)c1ccc2c(c1)OCCO2` (stereo not given), the inhibition was 8.66%.

`CC(=O)N1CCCc2cc(S(=O)(=O)CCC(=O)N3CCN(c4ccccc4)CC3)ccc21`: the inhibition was 3.39%.

For the compound `CN(C)C(=O)c1cc(Br)ccc1Cl`, the inhibition was 1.18%.

Consider `Cc1c(CCO)c(=O)n(-c2ccccc2)n1S(=O)(=O)c1ccc(F)cc1`, for which the inhibition was -23.9%.

In the case of `COC(=O)C1=C(C(=O)c2ccc(C)cc2)C(c2ccccc2)n2nnnc2N1` (stereo not given), the inhibition is -4.2%.

For `CCOCCCNC(=O)C(NC(=O)c1ccc(=O)[nH]c1)c1ccc(C)cc1` (stereo not given), the inhibition is -19.1%.

With `O=C(c1ccc(O)cc1)c1ccc(C(=O)O)c(C(=O)O)c1`, the inhibition is -7.32%.

Turning to `Cn1cnc([N+](=O)[O-])c1Nc1ccccc1O`, the inhibition was -0.46%.

`c1ccc(C(c2ccccc2)N2CCN(Cc3nnnn3C3CCCCC3)CC2)cc1`: the inhibition was -7.75%.

Turning to `Cc1cccc(-n2c(Cc3cc(=O)[nH]c(=O)[nH]3)nnc2SC(C)C)c1`, the inhibition was 62% (active).

As to `C=CCO/N=C(\C)c1c(O)c(C)c(-c2ccccc2)n(-c2ccccc2)c1=O`, the inhibition is 0.29%.

Regarding `CC(C)(C)C(=O)c1cnc(Nc2ccccc2)s1`, the inhibition is -2.94%.

As to `O=C(Cc1ccc(-n2c(=O)c3sccc3n(Cc3ccc(F)cc3)c2=O)cc1)NCc1ccco1`, the inhibition was -21.8%.

For the compound `Cc1noc(COc2ccccc2OCc2onc(C)c2Cl)c1Cl`, the inhibition is -10.7%.

`CC(O)CN(Cc1ccc(Cl)cc1)CC(C)O` (stereo not given): the inhibition was 0.45%.

As to `COc1cccc(-n2c(Cc3cc(=O)[nH]c(=O)[nH]3)nnc2SCC(=O)Nc2ccccc2)c1`, the inhibition is 4.97%.

Consider `c1ccc(CC2CCN(c3nc4ccccc4n4cnnc34)CC2)cc1`, for which the inhibition is -10%.

Regarding `C=CCN(C(=O)Cn1ncc2c1-c1cc(C)ccc1OC2)c1ccccc1`, the inhibition was -12.8%.

Turning to `Cc1cc(C)n(-c2cc(Oc3ccccc3)ncn2)n1`, the inhibition is 3.36%.

`Cc1ccc(SC(=O)COc2ccc(C)c(C)c2)cc1`: the inhibition is -5.83%.
